For 26 compounds, inhibition results are on record in PubChem BioAssay.

“And” between values parts separate entries of the source, which are not always exact repeats. Identical values can stand only once. Unmarked numbers belong to inactive results. The list shows a part of the results. The source made the active and inactive calls.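 Rule for the calls, unless noted: active = mean inhibition above 46.68%, the untreated control wells mean plus 3 SD; inactive = the rest.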

In experiment [1] the target is Nuclear receptor coactivator 3 (Homo sapiens) (UniProt Q9Y6Q9). Description: SRC3 coactivator transcriptional activity inhibitors, confirmation, cell-based, luminescence, quadruplicate (AID 588792;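 active = mean inhibition over 43.08%, the solvent-only control mean plus 3 SD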;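 note: 0% = DMSO treated cells and 100% = gossypol at 36 µM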). To be noted: HEK293 GAL4-SRC3 luciferase reporter, at 3.6 µM, hits give high values. A general note: In a reporter assay the amount or activity of a reporter protein is the signal.
Nuclear receptor coactivator 3 (Homo sapiens), sequence (Q9Y6Q9 whole entry, looked up, the tested form may be a part): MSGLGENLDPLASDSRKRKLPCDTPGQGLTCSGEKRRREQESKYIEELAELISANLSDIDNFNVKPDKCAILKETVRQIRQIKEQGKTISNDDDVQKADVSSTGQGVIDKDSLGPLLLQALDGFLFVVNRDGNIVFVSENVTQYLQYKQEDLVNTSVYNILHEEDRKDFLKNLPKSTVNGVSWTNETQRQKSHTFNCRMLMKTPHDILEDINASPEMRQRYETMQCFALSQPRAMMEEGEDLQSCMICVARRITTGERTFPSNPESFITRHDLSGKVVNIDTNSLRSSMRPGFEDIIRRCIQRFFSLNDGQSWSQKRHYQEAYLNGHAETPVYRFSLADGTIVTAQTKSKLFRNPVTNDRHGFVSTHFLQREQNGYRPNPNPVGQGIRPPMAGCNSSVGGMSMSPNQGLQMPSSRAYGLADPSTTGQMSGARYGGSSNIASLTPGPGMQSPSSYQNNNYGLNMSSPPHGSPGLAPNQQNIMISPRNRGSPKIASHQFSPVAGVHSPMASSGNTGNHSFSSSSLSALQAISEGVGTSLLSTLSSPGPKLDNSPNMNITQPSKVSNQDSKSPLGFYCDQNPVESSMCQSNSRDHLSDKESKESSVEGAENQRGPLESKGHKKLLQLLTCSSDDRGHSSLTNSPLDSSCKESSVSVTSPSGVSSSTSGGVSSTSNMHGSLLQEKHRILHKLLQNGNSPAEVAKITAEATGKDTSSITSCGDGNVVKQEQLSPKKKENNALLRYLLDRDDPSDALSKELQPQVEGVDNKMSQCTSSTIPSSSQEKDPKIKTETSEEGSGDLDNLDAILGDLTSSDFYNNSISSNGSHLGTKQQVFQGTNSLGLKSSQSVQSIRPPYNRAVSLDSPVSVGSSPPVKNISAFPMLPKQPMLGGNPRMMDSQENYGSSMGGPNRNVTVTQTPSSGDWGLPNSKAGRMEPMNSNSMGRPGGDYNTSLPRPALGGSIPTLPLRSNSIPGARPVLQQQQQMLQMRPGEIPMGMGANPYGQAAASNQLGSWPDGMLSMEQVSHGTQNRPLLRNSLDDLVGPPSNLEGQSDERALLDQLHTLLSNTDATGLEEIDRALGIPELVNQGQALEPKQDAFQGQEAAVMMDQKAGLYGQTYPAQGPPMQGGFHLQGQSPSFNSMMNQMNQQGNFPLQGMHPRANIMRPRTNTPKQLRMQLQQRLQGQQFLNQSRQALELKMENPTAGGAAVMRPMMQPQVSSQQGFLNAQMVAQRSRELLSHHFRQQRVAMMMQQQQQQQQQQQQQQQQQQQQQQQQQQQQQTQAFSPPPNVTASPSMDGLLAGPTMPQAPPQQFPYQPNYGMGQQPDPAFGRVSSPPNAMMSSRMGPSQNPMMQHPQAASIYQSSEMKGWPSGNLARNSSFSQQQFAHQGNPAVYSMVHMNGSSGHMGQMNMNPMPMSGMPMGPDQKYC

In experiment [2] the test system is transactivating tegument protein VP16 (Human herpesvirus 1), Gal4-VP16 luciferase reporter. Kind of experiment: VP16 transactivation inhibitors, counter-screen for SRC3 inhibitor project, cell-based, luminescence, high throughput (AID 588794; in the data active = inhibition above about 30%). The note with it: mammalian cells, VP16-driven luciferase reporter luminescence; at 3.6 µM; hits give high values. (In general: A counterscreen serves to expose hits that act by an unwanted route or on another target.)

Experiment [3] is described as follows: StAR promoter reporter inhibitors, counter-screen for LRH-1 inverse agonist project, cell-based, luminescence, high throughput (AID 651611; in the data active = inhibition above about 28%). To be noted: StAR promoter luciferase reporter counterscreen, at 3.6 µM, hits give high values.
The target of experiment [4] is Nuclear receptor subfamily 5 group A member 2 (Homo sapiens) (UniProt O00482). Description: LRH-1 (NR5A2) inverse agonists, retest, confirmation, cell-based, luminescence (AID 651613; in the data active = inhibition above about 42%;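 note: HEK293T cells co-transfected with LRH-1 and StAR promoter luciferase reporter; 0% = vehicle wells and 100% = parental cells lacking receptor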). The note with it: cell-based LRH-1 luciferase reporter, inverse agonism; at 3.6 µM; hits give high values.
Nuclear receptor subfamily 5 group A member 2 (Homo sapiens), sequence (O00482 whole entry, looked up): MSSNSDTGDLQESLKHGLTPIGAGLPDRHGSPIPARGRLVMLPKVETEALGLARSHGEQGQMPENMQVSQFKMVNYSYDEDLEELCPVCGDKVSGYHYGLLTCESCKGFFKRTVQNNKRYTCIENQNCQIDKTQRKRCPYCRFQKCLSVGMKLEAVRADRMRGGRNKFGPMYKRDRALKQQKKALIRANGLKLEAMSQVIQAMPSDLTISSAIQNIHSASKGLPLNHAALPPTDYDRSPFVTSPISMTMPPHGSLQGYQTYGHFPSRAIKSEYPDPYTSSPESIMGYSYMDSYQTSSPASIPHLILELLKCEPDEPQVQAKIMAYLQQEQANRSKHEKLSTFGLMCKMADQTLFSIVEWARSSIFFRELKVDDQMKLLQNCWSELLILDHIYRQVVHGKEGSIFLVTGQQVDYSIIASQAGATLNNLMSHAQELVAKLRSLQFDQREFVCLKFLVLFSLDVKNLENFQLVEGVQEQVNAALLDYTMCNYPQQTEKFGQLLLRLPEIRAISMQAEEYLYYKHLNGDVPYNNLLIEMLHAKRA
In experiment [5] the target is Steroidogenic factor 1 (Homo sapiens) (UniProt Q13285). Description: SF1 (NR5A1) inverse agonists, counter-screen for LRH-1 inverse agonist project, cell-based, luminescence, high throughput (AID 651614; in the data active = inhibition above about 44%;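 note: cells cotransfected with StAR promoter reporter and SF1 expression vector; 0% = vehicle on cells with receptor and 100% = vehicle on cells lacking receptor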). To be noted: cell-based SF1 luciferase reporter, at 3.6 µM, hits give high values.
Steroidogenic factor 1 (Homo sapiens), sequence (Q13285 whole entry, looked up, the tested form may be a part): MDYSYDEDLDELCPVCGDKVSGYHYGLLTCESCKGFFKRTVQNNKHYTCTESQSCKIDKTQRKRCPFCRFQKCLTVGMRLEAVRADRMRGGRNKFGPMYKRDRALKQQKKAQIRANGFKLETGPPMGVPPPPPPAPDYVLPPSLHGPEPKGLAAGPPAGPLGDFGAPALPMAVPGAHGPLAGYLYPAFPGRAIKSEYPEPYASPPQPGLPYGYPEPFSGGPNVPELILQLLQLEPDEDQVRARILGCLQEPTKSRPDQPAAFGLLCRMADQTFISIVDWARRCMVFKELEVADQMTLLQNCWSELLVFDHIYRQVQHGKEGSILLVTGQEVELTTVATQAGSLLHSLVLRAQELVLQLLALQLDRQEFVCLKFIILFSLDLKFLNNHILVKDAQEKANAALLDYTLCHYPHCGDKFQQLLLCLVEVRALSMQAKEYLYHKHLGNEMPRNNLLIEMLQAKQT
The nature of experiment [6]: VP16 transactivation reporter inhibitors, counter-screen for LRH-1 inverse agonist project, cell-based, luminescence, high throughput (AID 651615; in the data active = inhibition above about 33%). The note with it: Gal4-VP16 luciferase reporter cells, at 3.6 µM, hits give high values.
The target in experiment [7] is Nuclear receptor coactivator 1 (Homo sapiens) (UniProt Q15788). Kind of experiment: SRC1 coactivator transcriptional activity inhibitors, confirmation, cell-based, luminescence, quadruplicate (AID 588820).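 Note: 0% = DMSO wells and 100% = gossypol 36 µM treated wells.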 To be noted: HEK293 GAL4-SRC1 luciferase reporter, at 3.6 µM, hits give high values.
Nuclear receptor coactivator 1 (Homo sapiens), sequence (Q15788 whole entry, looked up, the tested form may be a part): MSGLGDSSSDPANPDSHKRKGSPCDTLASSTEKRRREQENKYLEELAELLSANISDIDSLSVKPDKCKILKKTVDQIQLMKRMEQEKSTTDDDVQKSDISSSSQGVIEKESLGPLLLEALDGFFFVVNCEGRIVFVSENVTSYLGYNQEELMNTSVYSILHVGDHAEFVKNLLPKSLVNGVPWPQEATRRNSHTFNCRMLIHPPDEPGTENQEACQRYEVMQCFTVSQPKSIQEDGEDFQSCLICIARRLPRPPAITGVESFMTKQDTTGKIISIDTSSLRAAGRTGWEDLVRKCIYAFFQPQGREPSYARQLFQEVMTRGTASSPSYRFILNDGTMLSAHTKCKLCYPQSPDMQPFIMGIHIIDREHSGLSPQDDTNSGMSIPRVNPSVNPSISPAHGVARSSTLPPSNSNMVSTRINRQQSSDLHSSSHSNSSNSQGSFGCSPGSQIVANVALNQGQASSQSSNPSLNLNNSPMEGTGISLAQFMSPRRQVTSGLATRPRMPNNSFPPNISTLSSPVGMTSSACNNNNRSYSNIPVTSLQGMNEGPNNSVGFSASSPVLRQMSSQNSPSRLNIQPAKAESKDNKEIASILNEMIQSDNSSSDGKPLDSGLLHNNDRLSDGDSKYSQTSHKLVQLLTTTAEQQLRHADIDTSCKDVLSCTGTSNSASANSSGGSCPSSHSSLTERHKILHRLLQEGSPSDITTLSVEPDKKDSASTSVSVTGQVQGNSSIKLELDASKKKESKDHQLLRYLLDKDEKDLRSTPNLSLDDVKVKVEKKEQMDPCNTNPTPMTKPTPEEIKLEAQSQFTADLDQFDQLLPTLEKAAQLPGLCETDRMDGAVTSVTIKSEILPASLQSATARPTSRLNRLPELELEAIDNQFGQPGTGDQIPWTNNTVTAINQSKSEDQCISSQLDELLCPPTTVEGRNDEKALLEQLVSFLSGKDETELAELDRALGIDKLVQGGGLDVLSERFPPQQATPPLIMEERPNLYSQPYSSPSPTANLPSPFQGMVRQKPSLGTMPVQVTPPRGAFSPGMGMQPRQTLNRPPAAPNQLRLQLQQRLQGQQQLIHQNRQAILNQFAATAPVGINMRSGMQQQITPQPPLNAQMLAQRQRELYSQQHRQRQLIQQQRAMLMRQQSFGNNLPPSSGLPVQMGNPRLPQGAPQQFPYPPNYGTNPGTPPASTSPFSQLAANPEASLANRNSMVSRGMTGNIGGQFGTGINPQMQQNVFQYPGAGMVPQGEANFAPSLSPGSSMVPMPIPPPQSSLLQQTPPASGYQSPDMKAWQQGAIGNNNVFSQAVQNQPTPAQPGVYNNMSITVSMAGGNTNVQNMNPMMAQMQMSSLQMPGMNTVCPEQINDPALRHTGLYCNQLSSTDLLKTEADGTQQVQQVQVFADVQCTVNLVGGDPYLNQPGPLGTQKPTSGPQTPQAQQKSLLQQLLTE
Experiment [8] is described as follows: VP16 transactivation inhibitors, counter-screen for SRC1 inhibitor project, cell-based, luminescence, high throughput (AID 588824; in the data active = inhibition above about 25%). The note with it: cell-based VP16 transactivation luciferase luminescence; at 3.6 µM; hits give high values.
Experiment [9] concerns transactivating tegument protein VP16 (Human herpesvirus 1). Description: VP16 transactivation reporter inhibitors, counter-screen for SRC2 inhibitor project, cell-based, luminescence, single concentration (AID 652007; in the data active = inhibition above about 36%). To be noted: cell-based VP16 transactivation luciferase reporter, at 8.9 µM, hits give high values.
Experiment [10] deals with Nuclear receptor coactivator 2 (Homo sapiens) (UniProt Q15596). Kind of experiment: SRC2 coactivator transcriptional activity inhibitors, confirmation, cell-based, luminescence, HEK293, triplicate (AID 652008;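 active = mean inhibition above 46.5%, the solvent-only control mean plus 3 SD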;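 note: 0% = DMSO-treated cells and 100% = Gossypol at 36 µM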). The note with it: HEK293 GAL4-SRC2 luciferase reporter, at 8.9 µM, hits give high values.
In experiment [11] the target is Receptor-interacting serine/threonine-protein kinase 2 (Homo sapiens) (UniProt O43353). Description: NOD2-RIPK2 binding disruptors, retest, confirmation, fluorescence, CHO cells, BLA complementation, triplicate (AID 624370;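 active = mean inhibition across replicates above a set limit taken from the earlier primary screen, cut at about 21% in these data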;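 note: 0% = DMSO-only wells and the high end = clavulanate BLA-blocked wells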). To be noted: CCF4 FRET, at 4.98 µM, hits give high values.
Receptor-interacting serine/threonine-protein kinase 2 (Homo sapiens), sequence (O43353 whole entry, looked up): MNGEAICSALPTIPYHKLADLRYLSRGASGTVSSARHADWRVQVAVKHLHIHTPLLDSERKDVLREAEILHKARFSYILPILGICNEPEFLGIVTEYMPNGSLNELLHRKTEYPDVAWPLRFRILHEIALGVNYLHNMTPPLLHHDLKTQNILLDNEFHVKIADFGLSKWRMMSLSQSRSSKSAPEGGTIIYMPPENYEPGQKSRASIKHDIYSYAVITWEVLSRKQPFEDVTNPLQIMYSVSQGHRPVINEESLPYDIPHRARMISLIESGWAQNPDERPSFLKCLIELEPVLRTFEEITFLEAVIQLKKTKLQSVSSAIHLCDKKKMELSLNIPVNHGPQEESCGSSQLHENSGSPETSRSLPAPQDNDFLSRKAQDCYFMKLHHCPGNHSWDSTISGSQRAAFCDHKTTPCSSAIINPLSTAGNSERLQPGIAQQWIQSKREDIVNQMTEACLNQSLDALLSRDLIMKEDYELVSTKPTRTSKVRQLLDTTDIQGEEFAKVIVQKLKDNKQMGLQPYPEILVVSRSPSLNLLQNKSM
Experiment [12] is described as follows: beta-lactamase reporter inhibitors in CHO cells, confirmation, artefact control for NOD2-RIPK2 interaction inhibitor project, cell-based, CHO-K1 CMV-bla, CCF4 FRET, fluorescence (AID 624371;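 active = mean inhibition above the low-control mean inhibition plus three low-control SD, cut at about 11% in these data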;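 note: 0% = DMSO only wells and 100% = clavulanate high control wells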). The note with it: CCF4 FRET ratio, counterscreen, at 4.98 µM, hits give high values.
Experiment [13] deals with Photoreceptor-specific nuclear receptor (Homo sapiens) (UniProt Q9Y5X4). Kind of experiment: NR2E3 agonist confirmation in cells, cell-based, luminescence, CHO-S two-hybrid (AID 624378;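 active = average inhibition above a cutoff equal to the mean inhibition of all tested compounds plus one SD, cut at about 70% in these data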;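 note: 0% = DMSO in NR2E3 cells and 100% = DMSO in cells lacking NR2E3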). To be noted: CHO-S mammalian two-hybrid NR2E3-NCOR, luciferase luminescence; at 3.98 µM; hits give high values.
Photoreceptor-specific nuclear receptor (Homo sapiens), sequence (Q9Y5X4 whole entry, looked up, the tested form may be a part): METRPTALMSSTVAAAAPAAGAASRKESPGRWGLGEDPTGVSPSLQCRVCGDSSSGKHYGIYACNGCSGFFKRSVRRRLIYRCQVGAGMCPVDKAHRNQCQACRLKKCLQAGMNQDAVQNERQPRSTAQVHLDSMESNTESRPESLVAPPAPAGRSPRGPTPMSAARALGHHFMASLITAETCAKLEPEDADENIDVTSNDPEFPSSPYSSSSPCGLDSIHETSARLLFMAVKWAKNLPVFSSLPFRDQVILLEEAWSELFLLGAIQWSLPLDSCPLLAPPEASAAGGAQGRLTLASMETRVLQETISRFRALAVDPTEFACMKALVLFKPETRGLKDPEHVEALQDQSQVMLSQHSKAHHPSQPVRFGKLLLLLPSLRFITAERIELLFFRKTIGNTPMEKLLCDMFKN
The nature of experiment [14]: GAL4-VP16 reporter modulators, confirmation, counter-screen for NR2E3 agonist project, cell-based, luminescence, CHO-S, high throughput (AID 624379;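 active = mean inhibition above a cutoff equal to the average over all tested compounds plus one standard deviation, cut at about 70% in these data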;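 note: 0% = DMSO with VP16-transfected cells and 100% = DMSO with cells lacking VP16; higher means less reporter light so more repression of VP16 activity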). To be noted: CHO-S GAL4-VP16 luciferase reporter, at 3.98 µM, hits give high values.

With `CNC(=O)c1cccn(Cc2ccc(C(F)(F)F)cc2)c1=O`, the inhibition (commonly the relative decrease from the control value, in per cent) in [1] is 30.3%; in [2] it was -34.3%; in experiment [3], 47.7% (active); in experiment [4] it was 65.9% (active); in experiment [5], 54.3% (active); in [6], -78.8%.

With `O=C(c1cn(Cc2ccccc2F)c2ncccc12)C(F)(F)F`, the inhibition in experiment [7] is -9.15%; in [8], -0.44%.

As for `C[C@H]1CCC/C=C/[C@@H]2C[C@H](O)C[C@H]2[C@@H](O)/C=C/C(=O)O1`, the inhibition is 64.3% (active) in [1]; 77.3% (active) in [2]; 81.5% (active) in [3]; 85.4% (active) in [4]; 80% (active) in experiment [5]; 74.8% (active) in experiment [6].

In the case of `COc1ccc(-n2nnnc2C(c2cccc3ccccc23)N2CCC3(CC2)C(=O)NCN3c2ccccc2)cc1` (stereo not given), the inhibition was -1.91% in experiment [7] and 5.57% in experiment [8].

Turning to `COc1ccc(CN2Cc3cnnn3-c3ccccc3C2C#N)cc1` (stereo not given), the inhibition in experiment [1] was 62.8% (active); in experiment [2], 56.2% (active); in experiment [9], 51.6% (active); in experiment [10] it was 49.8% (active).

`CC(=O)OC1C2(CC3N4C(=O)C5(CO)SSC4(CC31O)C(=O)N5C)OC(C)C(C)(C)C2=O` (stereo not given): the inhibition was 95.9% (active) in experiment [1]; 94.1% (active) in [2]; 41.9% (active) in [11]; 0.4% in experiment [12]; 98.8% (active) in experiment [13]; 99.1% (active) in experiment [14]. In addition, the inhibition in [3] was 96.3% (active); in experiment [4], 110% (active); in [5], 98.4% (active); in [6] it was 97.4% (active).

Turning to `CCN(CC)C(=O)c1ccc(NC(=O)c2ccc(-n3cncn3)c([N+](=O)[O-])c2)cc1`, the figures for the inhibition in experiment [7] and in experiment [8] were -2.4% and 5.45%, respectively.

For the compound `CN1C2CCC1/C(=C/c1ccccn1)C(=O)/C2=C\c1ccccn1`, the inhibition was -0.02% in experiment [1], 80.8% (active) in [2], 75% (active) in experiment [9] and 70.9% (active) in experiment [10].

Consider `COc1ccc(-n2nnnc2C(CCSC)N2CCC(n3c(=O)[nH]c4ccccc43)CC2)cc1` (stereo not given), for which the inhibition in experiment [7] is -13.8%; in experiment [8] it was -1.55%.

As for `CC(C)c1oc(=O)cc2c1[C@@H](O)[C@H]1OC(=O)[C@@]3(C)C[C@@H](O)[C@@H](O)[C@@]2(C)C13` (stereo not given in full), the inhibition is 79.4% (active) in experiment [1]; 67.4% (active) in experiment [2]; 84.4% (active) in [3]; 104% (active) in experiment [4]; 90% (active) in experiment [5]; 77.4% (active) in experiment [6]. Further, the inhibition was 8.02% in experiment [9] and 13.1% in experiment [10].

With `CCC(c1nnnn1-c1ccc2c(c1)OCCO2)N1CCC(n2c(=O)[nH]c3ccccc32)CC1` (stereo not given), the results for the inhibition in experiment [7] and in experiment [8] were -22% and 9.85%, respectively.

Regarding `CC(C)(O)/C=C/C(=O)C(C)(O)C1C(O)CC2(C)C3CC=C4C(C=C(O)C(=O)C4(C)C)C3(C)C(=O)CC12C` (stereo not given), the inhibition is 70.1% (active) in [1]; 74% (active) in experiment [2]; 66% (active) in [3]; 79.3% (active) in [4]; 78.9% (active) in experiment [5]; 86.1% (active) in [6]. For the same compound, the results for the inhibition in [9] and in experiment [10] were 62.2% (active) and 96.5% (active), respectively.

For `CC(=CCOc1ccc2ccc(=O)oc2c1)C1=CC(=O)C(C)(C)O1`, the inhibition in experiment [7] was 17.3%; in experiment [8], 35.2% (active).

On to `Cc1cccc(C)c1-n1nnnc1C(c1cccs1)N1CCC2(CC1)C(=O)NCN2c1ccccc1` (stereo not given), for which the inhibition in experiment [7] was 22.3%; in experiment [8], 4.87%.

In the case of `COc1ccc(C(c2nnnn2Cc2ccccc2)N2CCC(n3c(=O)[nH]c4ccccc43)CC2)cc1` (stereo not given), the results for the inhibition in experiment [7] and in experiment [8] were -42.8% and -11.4%, respectively.

Consider `CC1CCC/C=C/C2CC(O)CC2C(O)/C=C/C(=O)O1` (stereo not given), for which the inhibition in experiment [1] was 64.7% (active); in [2] it was 75% (active); in experiment [3] it was 78.9% (active); in [4], 86.7% (active); in experiment [5] it was 80.8% (active); in experiment [6], 74.8% (active).

For the compound `CCC(c1nnnn1Cc1ccccc1)N1CCC(n2c(=O)[nH]c3ccccc32)CC1` (stereo not given), the inhibition in [7] was -50.1%; in experiment [8], 0.59%.

As for `c1ccc(-c2[nH]c(-c3ccccc3)[n+](CC3CO3)c2-c2ccccc2)cc1` (stereo not given), the inhibition in experiment [1] was 13.4%; in experiment [2], -0.66%; in experiment [9] it was 22.1%; in experiment [10], 30.2%.

For the compound `C1=NCCc2c1[nH]c1ccccc21`, the inhibition was 27.8% in experiment [1]; -13.4% in experiment [2]; 14.4% in experiment [3]; 50.2% (active) in experiment [4]; 44.8% (active) in experiment [5]; -11.6% in experiment [6].

Take `C[C@H]1CCC/C=C/[C@@H]2C[C@H](O)C[C@H]2[C@H](O)/C=C/C(=O)O1`: the inhibition in [1] is 70% (active) and 66.5% (active); in [2], 76.2% (active) and 77.2% (active); in experiment [3], 77.6% (active) and 82% (active); in experiment [4] it was 82.1% (active) and 88.7% (active); in [5], 75% (active) and 80.4% (active); in [6] it was 78.7% (active) and 78.3% (active).

In the case of `COC(=O)C1=C(c2ccc(-c3ccccc3)c(F)c2)C[C@@H]2CC[C@H]1N2C(=O)NC1CC1`, the inhibition in [7] is 15.1%; in experiment [8] it was 25.6% (active).

For the compound `CN1CCN(c2cccc3c2C(=O)c2ccccc2C3=O)CC1`, the inhibition was 20.1% in experiment [7] and 14.8% in [8].

Regarding `Cc1cccc(-n2c(C)nc3ccccc3c2=O)c1C`, the inhibition in experiment [7] is 2%; in [8], 9.3%.

Consider `CC(=O)c1cn(Cc2ccccc2F)c2ccccc12`, for which the inhibition is -1.96% in experiment [7] and 35.7% (active) in experiment [8].

For `O=c1[nH]c2ccccc2n1C1CCN(C(c2cccs2)c2nnnn2-c2ccc3c(c2)OCCO3)CC1` (stereo not given), the inhibition in experiment [7] was -26.2%; in experiment [8], 25.5% (active).

Take `N#Cc1ccc(Cn2cc(C=O)c3ccccc32)cc1`: the inhibition in experiment [3] was 4.87%; in experiment [4], 39.1%; in experiment [5] it was 42.4%; in [6] it was 1.97%.
